Structures are written as SMILES. Among all 48,000 compounds or so, about 13,000 (27%) showed an effect of 50% or more. The list shows a part of the results.

The experiment concerns Wolbachia pipientis. The experiment can be described thus: Anti-Wolbachia Cell-Based Screen. The experiment is classed as functional. Set-up: scale not given: in the data most compounds retested in dose-response had high values. As to conditions: 5 µM.
Take `Cc1c(C)c(C)c2[nH]c(-c3cn(C4CCNCC4)nn3)nc2c1C`: the “Percent Effect” value is listed as 5.399%. As for `Cn1cccc1C(=O)N[C@H]1CN(Cc2ccoc2)[C@@H]2CCCO[C@H]12.O=C(O)C(F)(F)F`, the figure is 107.4%. Turning to `COc1ccc2c(ccn2CC(=O)N2CCCC2Cn2cccn2)c1` (stereo unspecified), the “Percent Effect” value is 2.808%.

Turning to `COCC1Cn2nnc(-c3cnn(C)c3)c2CN1Cc1cccs1.O=C(O)C(F)(F)F` (stereo unspecified), the “Percent Effect” value is on record as 105.4%. As for `COCCOc1cccc(C(=O)N2CCCC(n3ccnc3)C2)c1` (stereo unspecified), the figure is 85.64%; as for `Cc1noc(CN(Cc2ccco2)Cc2cccc3c2OCO3)n1`, -16.92%; as for `CCn1ncnc1C(C)NC(=O)Cc1cc2c(cc1Cl)OCCO2` (stereo unspecified), 1.538%. As for `c1csc(CNc2ccccc2Cn2cncn2)c1`, the figure is 2.841%; as for `CN1CCCC[C@@H]2[C@H]1[C@@H](c1ccccc1)CCN2C(=O)c1cnccn1`, 3.186%; as for `CC(C)N1CCN(C(=O)c2ccccc2NCc2cccnc2)CC1`, 80.75%.

With `CC(C(=O)O)N1CCc2onc(-c3ccc(F)c(F)c3)c2C1` (stereo unspecified), the “Percent Effect” value came to -3.454%. On to `Cc1cccc(C(=O)N2CCCCC2c2[nH]ncc2S(C)(=O)=O)c1` (stereo unspecified), for which the “Percent Effect” value was 98.38%. Regarding `Cc1noc(C2CCN(CC(=O)N3CCNC(=O)C3)CC2)n1`, the “Percent Effect” value was found to be -10.42%. As for `CCC[C@H]1CN(S(=O)(=O)c2c(C)noc2C)C[C@@H]1N`, the figure is -20.84%; as for `CSc1ncccc1C(=O)N(C)C(C)Cc1ccccn1` (stereo unspecified), 1.339%; as for `CCS(=O)(=O)CC(C)N(C)C(=O)NCCc1cccc(F)c1F` (stereo unspecified), -8.987%.

Turning to `Nc1cc(-c2cccs2)nn(CC(=O)N2CCc3ccccc32)c1=O`, the “Percent Effect” value is listed as 164.1%. As for `CC(CNS(C)(=O)=O)Oc1cccc(Cl)c1` (stereo unspecified), the figure is -10.77%; as for `CCN(CC)Cc1ccc(C(=O)NC2CCc3cc(F)ccc32)o1` (stereo unspecified), 6.12%. In the case of `CC(C)CNc1nccc(-c2cnc3sc(Cl)cn3c2=O)n1`, the “Percent Effect” value amounted to 98.56%.

As for `CN(C)c1ncnc2c1CCN(CC1CCOCC1)CC2.O=C(O)C(F)(F)F`, the “Percent Effect” value is recorded as -9.241%. For `O=C(NCC[S+]([O-])c1ccccc1)c1ccc2[nH]c(=O)[nH]c2c1` (stereo unspecified) the value was 103.1%; for `O=C(Cc1ccsc1)N1CCc2ccc(=O)n(CC3CC3)c2CC1`, -8.117%. On to `Clc1ccc(C2(NCc3noc(C4CC4)n3)CCC2)cc1`, for which the “Percent Effect” value is reported as 3.298%. For `O=C(c1cnco1)N1CCCC(Cc2nccs2)C1` (stereo unspecified), the “Percent Effect” value is -3.557%. As for `COc1ccc(N(C)C(=O)C2CN(C)CCO2)cc1Cl` (stereo unspecified), the figure is 4.765%. For `COCc1cccc(CNC(=O)CN2CCCC2c2noc(C)n2)c1` (stereo unspecified) the value was -0.5396%; for `COC[C@H]1CNC(=O)[C@@H]2CCN(Cc3cccc(C)n3)CC[C@H]12`, -1.462%; for `O=C(Cc1cn2ccccc2n1)N1CCCC(n2cccn2)C1` (stereo unspecified), 62.83%. Take `CCN1CCCC(C)(C(=O)NCc2nncn2CCc2ccccc2)C1` (stereo unspecified): the “Percent Effect” value is recorded as 118.3%. For `CCS(=O)(=O)c1ccc(N2CCC(NC(=O)NC(C)CO)CC2)cc1` (stereo unspecified), the “Percent Effect” value is reported as 0.3155%.

The record behind these values is ChEMBL document CHEMBL3988442, “University of Dundee, Small-Polar-MMV Screening Library” (2021).
